# Compound activity from PubChem.
# Shown are actives, neighbours in structure and some others; about 7.4% of the full set was active somewhere.
# Rab9 promoter act: Rab9 promoter activation | Huh7 Rab9 promoter-luciferase reporter, luminescence, 24 h | Potency, µM (top dose mostly 9.22 µM), inactives show at the top dose activation, negative = inhibition, most hits filed as activators | 320,000 tested, 2.8% active | AID 485297; note: % of control where 0% means no effect; nearly all actives have a fitted effect of over 60% in size
#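 Rab9 promoter-driven luciferase in stably transfected Huh7 cells; 1500 cells/well rested 2 h, exposed to compound in DMSO for 24 h at 37 °C, 5% CO2. Luminescence read 10 min after adding luciferase reagent at ambient temperature.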
# FLuc counter: firefly luciferase modulation, counter-screen for miR-21 project. purified FLuc, Km substrates, luminescence inhibition. 360,000 tested, 6.9% active. Potency, µM (titrated, usually from 57.5 µM), without a hit: top-dose activity change, negative = inhibition, hits mostly inhibitors. AID 588342. P08659;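 note: plate controls were vehicle for no effect and reference inhibitor for full effect; nearly all actives have a fitted effect of over 55% in size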
# Target sequence (P08659 whole entry, looked up): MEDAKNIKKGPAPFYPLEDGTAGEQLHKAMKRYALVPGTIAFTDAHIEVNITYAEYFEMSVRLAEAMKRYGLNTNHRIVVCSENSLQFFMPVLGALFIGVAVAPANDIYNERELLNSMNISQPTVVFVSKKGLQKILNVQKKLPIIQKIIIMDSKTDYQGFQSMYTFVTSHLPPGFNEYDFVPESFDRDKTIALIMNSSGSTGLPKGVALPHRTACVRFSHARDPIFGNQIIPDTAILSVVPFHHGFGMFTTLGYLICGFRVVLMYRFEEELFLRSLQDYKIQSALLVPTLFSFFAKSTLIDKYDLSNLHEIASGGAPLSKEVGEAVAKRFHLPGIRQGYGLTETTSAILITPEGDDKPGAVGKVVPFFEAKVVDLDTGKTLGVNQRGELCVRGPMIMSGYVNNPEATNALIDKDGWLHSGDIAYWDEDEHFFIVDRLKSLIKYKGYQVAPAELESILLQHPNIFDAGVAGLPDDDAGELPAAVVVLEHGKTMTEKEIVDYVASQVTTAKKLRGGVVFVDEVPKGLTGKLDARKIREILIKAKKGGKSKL
#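 Purified P. pyralis luciferase (10nM final) with 10uM D-luciferin and 10uM ATP (Km levels) in 50mM Tris acetate pH 7.5, 10mM Mg acetate, 0.01% Tween-20, 0.05% BSA; qHTS 6-point titration, ~60 µM downward; luminescence read.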
# SMN2 splice enh: increases expression of the SMN2 splice variant. HEK293 SMN2-luciferase splicing reporter, luminescence, 30-36 h. Potency, µM (highest dose often 46.1 µM), without a hit: top-dose activity change, positive = activation, actives largely listed as activators. 210,000 tested, 2.8% active; note: % of control where 0% means no effect; nearly all actives have a fitted effect of over 55% in size
#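 HEK293 cells carry an SMN2 […]–luciferase reporter in which exon 7 inclusion puts luciferase in frame. Cells were plated 10-12 h before compound addition, then incubated 30-36 h at 37C. ONE-Glo luminescence was read; sodium butyrate at 4.5 mM final served as control.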
# ELG1 genotox: genotoxicity induction in ELG1-luciferase HEK293T cells; HEK293T ELG1-luciferase reporter, luminescence, 16 h; Potency, µM (titrated, usually from 46 µM), for the others: top-dose activity change, positive = activation, actives largely listed as activators; 330,000 tested, 1.3% active; AID 504466; note: % of control where 0% means no effect; nearly all actives have a fitted effect of over 60% in size
#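 Genotoxic stress is detected as increased luminescence from luciferase-tagged ELG1 in HEK293T cells, measured with ONE-Glo after a 16 hr treatment at 37 °C.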
# p53 reactivation: mutant p53 re-activation in reporter cells. AID 504706. Potency, µM (series often up to 92.2 µM), for the others: at the top dose activity change, positive = activation, hits mostly activators. H1299 p53-A138V BP100-luciferase reporter, luminescence, 24 h. 320,000 tested, 0.063% active; note: % of control where 0% means no effect; nearly all actives have a fitted effect of over 45% in size
#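 H1299 (p53-null), stable ts p53-A138V + BP100-Luc; 1000 cells/well, Opti-MEM/10% FBS; cpd 4 pt, 1:5; 24 h, 37 deg C, 5% CO2; detection reagent 10 min RT; luminescence.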
# NPC1 promoter act: activators of NPC1 promoter; Huh7 NPC1 promoter luciferase reporter, 24 h; Potency, µM (top dose mostly 9.22 µM), for the others: at the highest dose activation, actives largely listed as activators; 320,000 tested, 2.4% active; AID 485313; note: % of control where 0% means no effect; nearly all actives have a fitted effect of over 60% in size
#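 Luminescence read-out of NPC1 promoter-driven luciferase in stably transfected Huh7 cells; compounds delivered in DMSO and left 24 h at 37C, 5% CO2, qHTS titration format.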
# An asterisk follows results filed as active; ? = inconclusive; . = not tested or not shown; [ ] = dose if it differs, or a comment. Calls come from the whole dose curve; as a rule, active = well fitted curve in the direction sought with a large enough effect; inconclusive = small, poorly fitted or top-dose-only effect, or another doubt; inactive = no such curve, though single readings can be large; an effect the other way counts as inactive or inconclusive. Potency is the fitted concentration of half-maximal effect.
SMILES,Rab9 promoter act,FLuc counter,SMN2 splice enh,ELG1 genotox,p53 reactivation,NPC1 promoter act
Cn1c(CNc2ccc(F)cc2)nc2ccccc21,2.2µM*,9.5µM*,.,16µM*,?,2.2µM*
O=C(Nc1cccn(Cc2c(Cl)cccc2Cl)c1=O)C1CC1,2%,-12%,-10%,-12%,-2%,-4%
O=C(C1CC1)N1CCN(c2nc3c(Cl)cccc3s2)CC1,.,-13%,.,.,.,.
CC(=O)N1c2ccc(S(=O)(=O)N3CCCC3C(=O)Nc3ccc(C)cc3)cc2CC1C (centres undefined),2%,-1%,.,-5%,.,-4%
C/C(=N\Nc1c(Cl)c(Cl)nc(C(=O)O)c1Cl)c1ccc(O)cc1,0%,?,.,0%,8%,0%
Cc1ccc(C2=Nc3ccccc3N(CC(=O)NCc3ccccc3Cl)C(=O)C2)cc1C,.,9.5µM*,.,.,.,.
CCOc1ccc(C2C(=O)N(C3CCCCCC3)CC(=O)N2Cc2ccc(C)cc2)cc1OC (centres undefined),.,6%,.,.,.,.
Cc1nc(CCNC(=O)c2cccs2)cs1,-1%,-17%,12%,5%,9%,-1%
COc1ccc(NC(=O)CSc2oc(-c3ccco3)nc2S(=O)(=O)c2ccc(Br)cc2)c(OC)c1,.,-5%,-5%,.,.,.
Cc1ccc(NC(=O)C2COc3ccccc3O2)cc1S(=O)(=O)N1CCOCC1 (centres undefined),11%,2%,.,2%,4%,12%
COCCn1c(SCc2nc3ccccc3s2)nc2ccccc21,3.5µM*,12µM*,10%,?,?,?
Brc1ccc(-c2nc3ccccn3c2Nc2ccc3c(c2)OCCO3)o1,.,13µM*,?,.,.,.
CN=c1scc(-c2ccco2)n1/N=C/c1ccc(O)c(O)c1,-25%,0.67µM*,7.9µM*,?,?,-15%
CN(C)S(=O)(=O)c1cccc(-n2sc3ccccc3c2=O)c1,?,11µM*,8%,1%,-2%,10%
c1ccc2[nH]c(CSc3nccs3)nc2c1,14%,?,?,9%,?,14%
COc1ccc(CCC(=O)Nc2ncc(C)s2)cc1OC,-1%,-2%,.,-9%,-7%,4%
Cc1nc(N)sc1-c1csc(N(C)c2ccc(O)cc2)n1,?,4.8µM*,?,?,14%,?
CS(=O)(=O)c1cnc2c(-c3ccsc3)cnn2c1N,2.8µM*,11µM*,13µM*,21µM*,5%,2.8µM*
COc1ccc(NC(=O)c2cc3c(=O)n(C)c4cc(Cl)ccc4c3s2)cc1Cl,.,4%,.,.,.,.
Cc1ccc(C(=O)NC2CCCCC2)cc1,2.5µM*,21µM*,14µM*,30%,26%,2.8µM*
O=c1c2ccccc2nc(-c2ccco2)n1Cc1ccccc1,.,13µM*,?,.,.,.
CCOc1ccccc1NC(=O)COC(=O)CCOc1cc(C)ccc1C,-5%,5%,.,1%,3%,-4%
S=C(NC1CCCCC1)N1CCc2[nH]c3ccccc3c2C1,-10%,24µM*,.,10%,0%,-4%
Cc1nc2sc(C(=O)c3ccccc3)c(N)c2c(C)c1C,29%,?,1%,11%,-1%,9%
COc1ccc(-n2nc3cc(C)c(NC(=O)c4ccc(C)cc4C)cc3n2)cc1Cl,.,-2%,4%,.,.,.
SMILES,Rab9 promoter act,FLuc counter,SMN2 splice enh,ELG1 genotox,p53 reactivation,NPC1 promoter act
Fc1ccc(Nc2ccc(-c3ccc(F)cc3)nn2)cc1,3.2µM*,5.4µM*,.,12%,2%,?
CC(=O)Oc1ccc(C(=O)Nc2cccc(C(=O)c3cccc(NC(=O)c4ccc(OC(C)=O)cc4)c3)c2)cc1,-6%,-10%,4%,-6%,6%,-7%
O=S(=O)(c1cccc2nsnc12)N1CCN(c2ccccc2F)CC1,-8%,0%,.,-5%,2%,-4%
Cc1ccc2c(c1)c(N=Nc1cccc(C(=O)O)c1)c(O)n2C,-1%,15µM*,.,6%,4%,17%
Cn1nccc1C(=O)OCC(=O)Nc1ccccc1Cl,10%,-6%,.,4%,5%,0%
Cc1noc(NS(=O)(=O)c2ccc(N/C=C\C(=O)c3cccc4ccccc34)cc2)c1C,11%,13µM*,-15%,10%,-1%,2%
O=C(CSc1nnc(NC(=O)C2CCC2)s1)NC1CC1,-8%,2%,0%,0%,8%,-3%
Cc1ccc(C(=O)NC(=S)Nc2cccnc2Cl)cc1,2.8µM*,12µM*,.,?,.,2.5µM*
CC(=O)c1cccc(OCc2cc(C(=O)NCCC3=CCCCC3)no2)c1,?,9.5µM*,.,?,19%,2.5µM*
Nc1ccc2nc(SCc3ccccc3F)sc2c1,?,1.7µM*,.,?,21%,26%
COc1ccc(/C(N)=N/OC(=O)CC2CCCCC2)cc1,20%,17µM*,.,?,?,20%
Cc1cccc(NC(=O)/C=C/c2cccs2)n1,2.5µM*,4.8µM*,3.2µM*,?,7%,2.8µM*
Cc1ccc(O)c(-n2nc3ccccc3n2)c1,3.2µM*,2.7µM*,.,?,19%,3.2µM*
CCCCc1nnc(NC(=O)CC(=O)Nc2ccccc2C(=O)O)s1,-1%,17µM*,-13%,2%,-6%,10%
O=C(/C=C/c1ccccc1)N1CCC(Cc2ccccc2)CC1,30%,15µM*,.,11%,?,23%
CCOC(=O)c1cnc(SCC(C)C)nc1N,2.5µM*,6.7µM*,14µM*,?,?,3.2µM*
CCc1ccc(S(=O)(=O)c2nnn3c2nc(Nc2ccc(NC(C)=O)cc2)c2sccc23)cc1,.,0%,.,.,.,.
COC(=O)c1ccc2c(c1)NC(=O)CS2,-5%,-2%,3%,-1%,1%,-6%
Cc1ccc(C)c(S(=O)(=O)c2nnn3c2nc(Nc2ccc(C)c(C)c2)c2ccccc23)c1,.,-4%,-1%,.,.,.
COc1ccccc1OCCn1c(=O)sc2ccccc21,-2%[1.84 µM],?,-25%,?,-6%,0%
COc1ccc(S(=O)(=O)Nc2ccccc2C(=O)N2CCOCC2)cc1Br,-4%,0%,.,3%,3%,-10%
